L3MBTL1 block – inhibitors of human L3MBTL1 | Q9Y468 | AlphaScreen L3MBTL1–H3K9me1 peptide binding | Potency, µM (top dose mostly 57.1 µM), without a hit: at the highest dose activity, negative = inhibition, hits mostly inhibitors | 0.66% of 230,000 active | AID 485360; further: on the % scale 0 is the no-effect control and ±100 the full control effect; nearly all actives have a fitted effect of over 60% in size
Target sequence (Q9Y468 whole entry, looked up): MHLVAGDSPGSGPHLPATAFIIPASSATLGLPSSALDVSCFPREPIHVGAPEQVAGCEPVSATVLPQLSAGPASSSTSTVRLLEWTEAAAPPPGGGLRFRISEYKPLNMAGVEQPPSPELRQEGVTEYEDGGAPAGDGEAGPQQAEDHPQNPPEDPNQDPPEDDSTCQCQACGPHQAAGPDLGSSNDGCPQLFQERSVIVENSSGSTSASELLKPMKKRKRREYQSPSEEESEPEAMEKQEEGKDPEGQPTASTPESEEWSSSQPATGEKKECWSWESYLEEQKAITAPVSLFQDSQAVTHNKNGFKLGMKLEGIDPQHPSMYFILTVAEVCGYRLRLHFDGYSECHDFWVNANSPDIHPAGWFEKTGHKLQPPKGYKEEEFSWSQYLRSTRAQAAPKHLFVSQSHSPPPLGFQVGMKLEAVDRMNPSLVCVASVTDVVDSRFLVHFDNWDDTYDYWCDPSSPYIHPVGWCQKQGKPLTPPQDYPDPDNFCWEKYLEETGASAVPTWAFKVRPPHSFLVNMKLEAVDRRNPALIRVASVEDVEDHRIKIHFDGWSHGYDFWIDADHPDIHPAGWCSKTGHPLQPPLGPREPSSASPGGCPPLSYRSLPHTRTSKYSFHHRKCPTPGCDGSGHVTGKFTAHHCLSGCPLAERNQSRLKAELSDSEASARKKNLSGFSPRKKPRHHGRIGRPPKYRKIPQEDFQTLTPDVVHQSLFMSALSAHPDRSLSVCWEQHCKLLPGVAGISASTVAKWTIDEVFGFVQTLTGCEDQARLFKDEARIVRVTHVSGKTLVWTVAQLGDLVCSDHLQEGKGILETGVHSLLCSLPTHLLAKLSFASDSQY
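AlphaScreen assay: L3MBTL1 (50 nM final) was preincubated 30 min at room temperature with biotinylated H3(1-15)K9me1 peptide (75 nM final), then 30 min with library compounds; streptavidin donor and nickel chelate acceptor beads (10 ug/mL final) added, 30 min dark.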
BAZ2B inh – BAZ2B (human) inhibition; Q9UIF8; AlphaScreen BAZ2B-H3K14Ac peptide displacement; Potency, µM (doses to about 114 µM), for inactives: at the top dose activity change, negative = inhibition, actives largely listed as inhibitors; 4.4% of 360,000 active; further: on the % scale 0 is the no-effect control and ±100 the full control effect; nearly all actives have a fitted effect of over 60% in size
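Protein-peptide AlphaScreen: BAZ2B 50 nM, b-H3K14Ac 50 nM, 1x PBS pH 7.4 + 0.01% Tween-20. Preincubation 30 min RT; cpd 30 min RT (top 110 uM); beads 20 min RT, light-protected.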
G9a inh – blocks human histone lysine methyltransferase G9a | Potency, µM (series often up to 102 µM), for inactives: at the top dose activity, negative = inhibition, most hits filed as inhibitors | G9a H3K9 monomethylation, AlphaScreen, 2 h | 8.8% of 350,000 active; further: on the % scale 0 is the no-effect control and ±100 the full control effect; nearly all actives have a fitted effect of over 75% in size
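G9a (20 nM) was preincubated 15 min with compound, then reacted 2 h at room temperature with 500 nM biotin-H3K9 peptide and 20 µM SAM. Monomethyl-H3K9 detected by AlphaScreen using anti-H3K9me1 antibody.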
Sfp inh – Sfp phosphopantetheinyl transferase inhibition; Q9F4F7; Biochemical Sfp PPTase activity, qHTS; Potency, µM, without a hit: largest response in the series, negative = inhibition, hits mostly inhibitors; 3.5% of 310,000 active; AID 1490;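 further: the enzyme is Sfp with the accession as filed and its product quenches rhodamine fluorescence; 0% = enzyme reaction without inhibitor and -100% = no enzyme wells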
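After 15 min at room temperature with compound, 15 nM Sfp received 5 uM rhodamine-CoA plus 12.5 uM BHQ-2-ybbR (50 mM Hepes pH 7.6, 10 mM MgCl2). Rate came from the fluorescence difference over 30 min, ex 525/em 598 nm.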
JMJD2A Tudor inh – JMJD2A Tudor domain (human) inhibition | 4.4% of 390,000 active | Potency, µM (series often up to 114 µM), inactives show top-dose activity change, negative = inhibition, usual class: inhibitors | AlphaScreen JMJD2A-Tudor / H3K4me3 peptide binding | O75164; further: on the % scale 0 is the no-effect control and ±100 the full control effect; nearly all actives have a fitted effect of over 50% in size
HP1b binding inh – blocks HP1-beta chromodomain binding to methylated histone tails; AlphaScreen HP1-beta / biotin-H3K9me3 peptide binding; Potency, µM (top dose mostly 114 µM), without a hit: at the highest dose activity change, negative = inhibition, actives largely listed as inhibitors; 0.56% of 390,000 active; AID 540317; further: nearly all actives have a fitted effect of over 70% in size
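Compound inhibition of the preformed complex between 50 nM HP1-beta and 50 nM biotinylated H3K9me3 peptide was read by AlphaScreen. Buffer was PBS pH 7.4 with 0.01% Tween-20. Incubations ran 30 min at room temperature, with 10 ug/mL donor/acceptor beads.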
Active calls of the source: *; u = inconclusive; x = not tested or not shown; [ ] = another dose, or the depositor's remark. Sampled rows, rich in hits. Any-hit rate of the full collection: about 12%. The call rests on the fitted dose curve; in most records, active means well fitted curve in the direction sought with a large enough effect; inconclusive means small, poorly fitted or top-dose-only effect, or another doubt; inactive means no such curve, though single readings can be large; an effect the other way counts as inactive or inconclusive. Potency means the concentration at half of the fitted maximal effect.

SMILES	L3MBTL1 block	BAZ2B inh	G9a inh	Sfp inh	JMJD2A Tudor inh	HP1b binding inh
O=C(NCCCc1ccccc1)c1ccccc1	-0.6%	3.7%	-0.2%	22.7%	-1.1%	39.0%
CCc1ccc(-c2cc(C)no2)cc1S(=O)(=O)NCc1ccc(OC)cc1	x	5.6%	8.0%[59 µM]	x	13.0%	44.2%
O=C(OC1CCOC1=O)C1CCN(S(=O)(=O)c2ccc(Cl)c(C(F)(F)F)c2)CC1 (centres undefined)	-16.1%	10.0%	u	x	-2.7%	4.3%
Cc1cc(SCC(=O)NC(=O)NCc2ccco2)nc2ccccc12	-1.6%	-11.0%	u	25.1µM*	-18.2%	23.8%
O=C(CCc1nnc(-c2ccsc2)o1)N1CCCCC1CCn1ccnc1 (centres undefined)	2.4%	0.3%	x	7.9%	-10.5%	29.0%
COc1ccccc1NC(=O)CSc1nnc(-c2ccc(NC(C)=O)cc2)n1C	7.1%	u	u	-19.7%	5.2%	39.7%
O=C(O)c1nccnc1C(=O)Nc1ccc(S(=O)(=O)N2CCOCC2)cc1	-3.2%	-16.0%	44.7µM*	5.6%	u	2.0%
O=C(C[n+]1cc(-c2ccccc2)n2c1CCCCC2)c1ccc(Br)cc1	-9.4%	-24.1%	50.1µM*	12.2%	-16.8%	15.7%
Oc1c(Br)cc(Br)cc1/C=N/Nc1ccc(Cl)nn1	x	-10.2%	24.2%[2.33 µM]	-4.1%	u	62.8%
CCOc1ccc(/C=N/NC(=O)CN2CCSCC2)cc1	-4.0%	50.1µM*	10µM*	-17.6%	2µM*	u
S=C(c1ccc(-c2ccccc2)cc1)N1CCOCC1	-3.4%	-1.0%	39.8µM*	-16.7%	-24.7%	-10.7%
Cc1cccc(Nc2nc(-c3ccccn3)cs2)n1	4.4%[11.4 µM]	20µM*	u	u	u	43.3%
O=C1C(=O)N(C2CCN(C(=O)c3cccc(Cl)c3)CC2)CCN1Cc1ccc(F)cc1	x	-0.9%	-5.0%[59 µM]	x	-1.9%	31.1%
OC1CN=C2CCCc3c2n(c2ccc(Cl)cc32)C1 (centres undefined)	x	-37.2%	u	-9.5%	-31.1%	24.3%
COc1cc(C(=O)Oc2cccc(C(=S)N3CCOCC3)c2)cc(OC)c1OC	x	u	22.4µM*	u	-27.8%	-13.7%
O=C(OC[C@@H]1O[C@@](O)(COC(=O)c2cccnc2)[C@H](OC(=O)c2cccnc2)[C@H]1OC(=O)c1cccnc1)c1cccnc1	x	x	u	6.2%	x	x
CCc1ccc(Nc2ccc(S(=O)(=O)N3CCOCC3)cc2[N+](=O)[O-])cc1	u	11.2µM*	28.2µM*	15.9%	11.2µM*	u
Nc1nnc(SCC(=O)Nc2ccc(Cl)c(C(=O)O)c2)s1	x	1.9%	-51.0%	-18.9%	-8.9%	25.9%
COc1c(CO)cc(CO)cc(CO)c1=O	x	x	x	-9.0%	x	x
CCOC(=O)c1sc(NC(=O)c2cc(-c3ccc(F)cc3)on2)c(C(=O)OCC)c1C	x	4.3%	3.9%[59 µM]	x	-2.0%	56.3%
O=C(O)CCn1cc(-c2ccc(F)cc2)nc1-c1ccncc1	-12.3%	u	-4.3%[2.33 µM]	x	-20.3%	32.9%
COc1ccc(-c2nc(CC(=O)O)cs2)cc1OC	x	u	u	11.2%	x	x
CCCC[n+]1ccn(-c2nc3ccccc3nc2[N-]S(=O)(=O)c2ccccc2)c1	x	-0.6%	6.7%	8.4%	-4.9%	32.0%
CCCCNC(=O)Oc1ccc(C(=O)N2c3ccccc3NC(=O)C2C)cc1 (centres undefined)	x	8.3%	26.0%	13.4%	-8.4%	23.3%
CCc1ccc(NC(=O)CCCc2nnc3n(CC(C)C)c(=O)c4sccc4n23)cc1	x	-16.3%	-3.0%[59 µM]	x	-19.4%	12.0%
SMILES	L3MBTL1 block	BAZ2B inh	G9a inh	Sfp inh	JMJD2A Tudor inh	HP1b binding inh
CCCOc1ccc(Cc2c(COCC)[nH]c(=S)[nH]c2=O)cc1	9.7%	-15.8%	44.7µM*	5.8%	-20.3%	3.4%
COC(=O)[C@@H]1C[C@H]1[C@@H](NS(=O)(=O)c1ccc(-c2ccccc2)cc1)c1ccccc1	x	x	x	16.5%	x	x
CC(C)CNC(=S)N(CCCO)Cc1cc2cc3c(cc2[nH]c1=O)OCO3	-2.5%	-7.5%	39.8µM*	-4.2%	-9.8%	37.1%
O=C(O)C(Cc1ccccc1)N1C(=O)/C(=C/C=C/c2ccco2)SC1=S (centres undefined)	1.26µM*	8.91µM*	x	39.8µM*	10µM*	10µM*
COCCn1c(=O)c(-c2cccs2)nc2cnc(N(C)C)nc21	x	x	-1.9%[0.501 µM]	21.5%	x	x
Cc1cccc(N(C)C(=O)CN(C)S(=O)(=O)c2ccc3[nH]c4c(c3c2)CCCC4)c1	x	u	11.2µM*	x	u	u
COCCn1c(=O)c(-c2ccc(F)cc2)nc2cncnc21	x	x	-0.2%[12.7 µM]	1.7%	x	x
COc1ccc2c(c1)c1c(c(=O)n(-c3cccc(C)c3)c(=O)n1Cc1cccc(Cl)c1)n2C	x	-5.7%	-8.0%[59 µM]	x	0.0%	29.7%
CCOc1cccc(C(=O)Nc2ccc(-c3nc4cc(C)cc(C)c4o3)cc2)c1	x	1.9%	-13.3%[59 µM]	x	-13.1%	17.3%
COc1cccc(NC(=S)Nc2cc(C(=O)O)ccc2N2CC3CC(C2)c2cccc(=O)n2C3)c1 (centres undefined)	x	-21.7%	39.8µM*	3.9%	-26.1%	-12.1%
O=C(CNC(=O)c1cccc(F)c1)OCC(=O)N1CCCCC1	11.2%	-6.1%	15.8µM*	-6.4%	-15.1%	20.6%
CCN(CC)S(=O)(=O)c1ccc2c(c1)c(=O)c(C(=O)NCc1ccc(Cl)cc1)cn2C	x	x	-22.0%[59 µM]	x	-12.3%	12.2%
COC(=O)c1scc(-c2ccc(C)cc2)c1S(=O)(=O)Nc1cc(C)ccc1OC	x	-19.1%	-15.6%[59 µM]	x	-28.3%	40.4%
Cc1c(CN(C)C)c2c(n1Cc1ccccc1)C(=O)c1ccc(Br)cc1-2	x	22.4µM*	17.8µM*	-18.1%	39.8µM*	u
CC1CCCC/C1=N/Nc1ccc([N+](=O)[O-])cc1[N+](=O)[O-] (centres undefined)	x	u	35.5µM*	-5.3%	50.1µM*	-60.4%
O=C(NCc1ccc(Cl)cc1)C1CCN(C(=O)Cc2ccccc2)CC1	x	50.1µM*	-4.8%	5.5%	-4.9%	32.7%
Cc1ccc2c(c1)cc1c(=O)n(CC(=O)NC3CCCCC3)nc(C)n12	x	4.4%	7.0%[59 µM]	x	2.9%	37.2%
CCOCCCNC(=S)N1CCCN(c2nc3c(C)c(C)ccc3cc2C#N)CC1	6.2%	-4.3%	-2.5%	8.8%	41.3%	102.1%
O=C(O)c1ccc(/C=N/Nc2ccc(F)cc2F)cc1	-4.5%	-21.9%	35.5µM*	7.1%	-29.4%	5.9%
Cc1ccc(Nc2ccc(S(=O)(=O)N3CCOCC3)cc2[N+](=O)[O-])cc1C	u	11.2µM*	u	4.8%	u	u

Compound activity: PubChem, National Center for Advancing Translational Sciences (NCATS)
